In PubChem BioAssay (EPA / NIEHS):
Some compounds were tested as several samples or in several runs, with calls that do not always agree. Calls of active or inactive are those of the source. Rule for the calls: active = hit-call score of the fitted dose curve at least 0.9, where 1 is the maximum; inactive = score below 0.9.

These compounds were tested against Hepatocyte nuclear factor 6 (Homo sapiens) (UniProt Q9UBC0) (assay: ATG_HNF6_CIS: Attagene CIS-FACTORIAL HepG2 Assay for human Hepatocyte Nuclear Factor 6 (HNF6) (AID 2282952)). Settings: HepG2 Attagene cis-factorial HNF6 reporter transcription; actives raise or lower the signal.
Experimental: ATG_CIS is a cell-based, multiplexed-readout assay that uses HepG2, a human liver cell line, with measurements taken at 24 hours after chemical dosing in a 24-well plate.ATG_HNF6_CIS is one of 52 assay component(s) measured or calculated from the ATG_CIS assay. It is designed to make measurements of mRNA induction, a form of inducible reporter, as detected with fluorescence intensity signals by Reverse transcription polymerase chain reaction (RT-PCR) and Capillary electrophoresis technology.Data from the assay component ATG_HNF6_CIS was analyzed into 1 assay endpoint. This assay endpoint, ATG_HNF6_CIS, was analyzed with bidirectional fitting relative to DMSO as the negative control and baseline of activity. Using a type of inducible reporter, measures of mRNA for gain or loss-of-signal activity can be used to understand the reporter gene at the transcription factor-level as they relate to the gene ONECUT1. Furthermore, this assay endpoint can be referred to as a primary readout, because this assay has produced multiple assay endpoints where this one serves a reporter gene function. To generalize the intended target to other relatable targets, this assay endpoint is annotated to the dna binding intended target family, where the subfamily is homeobox protein.
Human liver HepG2 cells are transiently transfected with multiple reporter transcription units (MRTUs) in 6-well plates using FuGene 6 reagent (Roche; 3 ml FuGene/1 mg DNA). The MRTU constructs are regulated by a cis-regulating element (promoter). […] A major difference between the CIS and TRANS system is that in CIS activities of endogenous TFs are measured, whereas the TRANS assay evaluates changes in activities of exogenous, chimeric NR-Gal4 proteins. […] At the end of 24 hour incubation, total RNA was isolated using TriZol reagent (Invitrogen). The isolated RNA is then reverse-transcribed using oligo(dT) primer and Mo-MLV reverse transcriptase (Invitrogen) with DNAse I (Ambion) treatment for 30 min. The one-tenth of the produced cDNA was amplified by PCR using Taq DNA polymerase (Invitrogen) and two reporter sequence-specific primers. The PCR products were fluorescently labeled by primer extension with 6-arboxyfluorescein (6-FAM) 5'-labeled reporter sequence-specific primer (2 min at 95 C, 20 s at 68 C and 10 min at 72 C) and these products were digested with 5U of HpaI (New England Biolabs) for 2h at 37 C. The fragments were purified using Qiaquick PCR columns (Qiagen), analyzed on an ABI 3130xL genetic analyzer (Applied Biosystems) with peak positions identified by using a set of X-rhodamine (ROX)-labeled MapMarker1000 molecular weight standards (BioVentures). The raw capillary electrophoresis data was processed using Attagraph software (Attagene).

Chain of Hepatocyte nuclear factor 6 (Homo sapiens) (Q9UBC0 whole entry, looked up): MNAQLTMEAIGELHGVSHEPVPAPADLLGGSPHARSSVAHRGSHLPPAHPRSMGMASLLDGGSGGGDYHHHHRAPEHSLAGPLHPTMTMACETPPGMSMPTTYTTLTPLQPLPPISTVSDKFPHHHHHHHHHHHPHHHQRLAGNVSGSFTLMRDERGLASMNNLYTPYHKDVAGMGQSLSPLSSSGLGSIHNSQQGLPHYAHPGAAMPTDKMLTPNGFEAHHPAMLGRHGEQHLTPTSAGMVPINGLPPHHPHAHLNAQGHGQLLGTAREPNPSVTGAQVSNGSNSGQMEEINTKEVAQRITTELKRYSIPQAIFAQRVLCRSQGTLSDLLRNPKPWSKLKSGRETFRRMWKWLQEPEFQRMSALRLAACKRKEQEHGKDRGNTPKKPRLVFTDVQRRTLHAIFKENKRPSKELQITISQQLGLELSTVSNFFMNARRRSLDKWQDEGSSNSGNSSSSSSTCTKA

SMILES | outcome | AC50
Nc1ccc(-c2ccc(N)cc2)cc1 | inactive | –
Cc1ccc(O)c(C)c1 | inactive | –
CCNc1nc(NC(C)C)nc(SC)n1 | inactive | –
CCCCCCCCCC[N+](C)(C)CCCCCCCCCC | inactive | –
c1cc2ccc3cccc4ccc(c1)c2c34 | inactive | –
O=C(NC(=O)c1c(F)cccc1F)Nc1cc(Cl)c(OC(F)(F)C(F)F)c(Cl)c1 | inactive | –
NS(=O)(=O)C(F)(F)C(F)(F)C(F)(F)C(F)(F)C(F)(F)C(F)(F)C(F)(F)C(F)(F)F | inactive | 96.7 µM (active)
ClC1=C(Cl)[C@]2(Cl)[C@@H]3[C@@H](Cl)[C@H]4O[C@H]4[C@@H]3C1(Cl)C2(Cl)Cl | inactive | –
OCC(O)CO | inactive | –
CN(C)c1nc(=O)n(C2CCCCC2)c(=O)n1C | inactive | –
Cc1cccc(C)c1N | inactive | –
CCCCCCOC(=O)c1ccccc1C(=O)OCCCCCC | inactive | –
O=C(O)C(F)(F)C(F)(F)C(F)(F)C(F)(F)C(F)(F)C(F)(F)C(F)(F)C(F)(F)C(F)(F)F | inactive | 58.9 µM (active)
O=C(O)C(F)(F)C(F)(F)C(F)(F)C(F)(F)C(F)(F)C(F)(F)C(F)(F)C(F)(F)F | inactive | –
O=NN(c1ccccc1)c1ccccc1 | inactive | –
CCOCCOC(C)=O | inactive | –
CC(C)C(=O)OCC(C)(C)C(OC(=O)C(C)C)C(C)C (stereo not given) | inactive | –
Clc1ccc(C(c2ccccc2Cl)C(Cl)(Cl)Cl)cc1 (stereo not given) | inactive | –

SMILES | outcome | AC50
CC1=C2C[C@H]3[C@@H](CC=C4C[C@@H](O)CC[C@@]43C)[C@@H]2CC[C@]12O[C@@H]1C[C@H](C)CN[C@H]1[C@H]2C | inactive | –
Oc1ccc(C(c2ccc(O)cc2)(C(F)(F)F)C(F)(F)F)cc1 | inactive | –
CCC(C)(CC)c1cc(NC(=O)c2c(OC)cccc2OC)on1 | inactive | –
ClC(Cl)=C(c1ccc(Cl)cc1)c1ccc(Cl)cc1 | inactive | –
CC#Cc1cc(C)nc(Nc2ccccc2)n1 | inactive | –
Sc1ccccc1 | inactive | –
C[C@]12CCC(=O)C=C1CC[C@@H]1[C@@H]2CC[C@@]2(C)[C@H]1CC[C@]2(C)O | inactive | –
CCC(C)c1cc([N+](=O)[O-])cc([N+](=O)[O-])c1O (stereo not given) | inactive | –
CCSC(=O)N(CC)C1CCCCC1 | inactive | –
CCCCCCCCCc1ccc(O)cc1 | inactive | 145 µM (active)
Cc1ccccc1O | inactive | –
Oc1c(Cl)c(Cl)c(Cl)c(Cl)c1Cl | inactive | 25.9 µM (active)
CCC(C)(c1ccc(O)cc1)c1ccc(O)cc1 | inactive | 51.8 µM (active)
N#Cc1ccc(N(CC(N)=O)CC(F)(F)F)cc1C(F)(F)F | inactive | –
Cc1cccc([N+](=O)[O-])c1 | inactive | –
C[C@]12CCC(=O)C=C1CC[C@@H]1[C@@H]2CC[C@]2(C)C(=O)CC[C@@H]12 | inactive | –
CO/C=C(/C(=O)OC)c1ccccc1COc1cccc(C(F)(F)F)n1 | inactive | –
